Experimental data: PubChem BioAssay AID651815 (National Center for Advancing Translational Sciences (NCATS), 2012)
Among all 2,100 compounds or so, about 1,100 (52%) were called active. About 29% were inconclusive and are not listed. Calls follow the shape of the dose curve; as a rule, active = well fitted inhibition curve with a large enough effect; inconclusive = small, poorly fitted or top-dose-only effect; inactive = no such curve, though single readings can be large or run the other way. The set was probably picked from earlier hits. The list shows a part of the results.

Each compound was assayed against DNA dC->dU-editing enzyme APOBEC-3F (Homo sapiens) (UniProt Q8IUX4) (assay: qHTS for inhibitors of Vif-A3F interactions: Cherry picks counterscreen). Conditions: HeLa A3F-eYFP/Vif cells, eYFP fluorescence, 24 h; series mostly up to 46.1 µM; activity, negative = inhibitor: at the top concentration.
Excerpt: The recent discovery and characterization of host restriction factors, which provide a potent defense to invading retroviruses, has provided new targets for antiviral drug development. APOBEC3G (A3G) and APOBEC3F (A3F) are potent cytidine deaminases that block HIV-1 replication; HIV-1 expresses the Vif protein, which counteracts A3G and A3F by binding to them and inducing their proteasomal degradation. The Vif-A3G and Vif-A3F interactions provide two potential targets for development of small molecules which can interfere with the ability of Vif to degrade A3G or A3F. […] To identify inhibitors that can interfere with Vif mediated degradation of A3G and A3F, we have developed Hela cell lines that stably express A3G or A3F tagged with eYFP at the C-terminal end (A3G-eYFP or A3F-eYFP, respectively) and Vif. In the absence of an inhibitor, Vif induces degradation of A3G-eYFP and A3F-eYFP, and the cells are not fluorescent. In the presence of an inhibitor, it is expected that Vif will be unable to degrade A3G-eYFP and/or A3F-eYFP, resulting in an increase in yellow fluorescence. In this counterscreen assay, Vif A3F was screened against the cherry picks ordered from the MLSMR. NIH Chemical Genomics Center [NCGC] NIH Molecular Libraries Probe Centers Network [MLPCN] MLPCN Grant: MH093245 Assay Submitter (PI): Vinay Pathak, National Cancer Institute
A3F-Vif cells were harvested from T225 flask and resuspended in phenol free OPTI-MEM medium with 5% FBS. Then 5 uL of 140,000 cells/mL resuspended cells was dispensed into each well of low base Aurora COC 1,536-well plates (black walled, clear bottom) using a Multidrop Combi dispenser. After overnight culture at 37 deg C with 5% CO2, a total of 23 nL of compounds at 5 selected concentrations from the NPC or positive control (2 mM stock of MG132) in DMSO was transferred to each well of the assay plate using a pintool (Kalypsys, San Diego, CA), and the plates were further incubated at 37 deg C with 5% CO2 for 24 hours. After that, the plates were measured on Acumen Explorer (TTP Lab Tech). The fluorescence was detected by 488 nm/Ex and […].
% is scaled to controls: 0 for no effect and ±100 for the full control effect; potency is read from the fitted curve at half-maximal effect.
Also: nearly all actives have a fitted effect of over 65% in size.

Sequence of DNA dC->dU-editing enzyme APOBEC-3F (Homo sapiens) (Q8IUX4 whole entry, looked up): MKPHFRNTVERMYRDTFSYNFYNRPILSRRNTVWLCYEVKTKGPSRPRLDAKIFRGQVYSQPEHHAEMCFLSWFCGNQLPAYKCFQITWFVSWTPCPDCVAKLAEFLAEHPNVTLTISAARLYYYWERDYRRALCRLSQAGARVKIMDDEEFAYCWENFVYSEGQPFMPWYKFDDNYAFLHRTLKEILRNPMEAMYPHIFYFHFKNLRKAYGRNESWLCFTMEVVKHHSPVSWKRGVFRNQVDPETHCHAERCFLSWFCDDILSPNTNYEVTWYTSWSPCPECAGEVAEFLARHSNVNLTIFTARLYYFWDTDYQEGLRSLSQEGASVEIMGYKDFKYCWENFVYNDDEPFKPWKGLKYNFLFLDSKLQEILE

Structure (SMILES)	Potency	activity, negative = inhibitor
Cc1c(Cl)cccc1NC(=O)c1oc2ccc(S(=O)(=O)N3CCC4(CC3)OCCO4)cc2c1C	16.4 µM (active)	
CN(C)c1ccc(C(=O)c2ccc(N(C)C)cc2)cc1	0.994 µM (active)	
N#CC1=C(N)Oc2c(c(=O)sc3ccccc23)C1c1cccnc1 (configuration not stated)	3.14 µM (active)	
CCN(CC)c1ccc2c(cc1=O)[C@@H](NC)CCc1cc(OC)c(OC)c(OC)c1-2	1.4 µM (active)	
CC(C)c1ccc(N2C(=O)NC(=O)/C(=C/C=C/c3ccco3)C2=O)cc1	14 µM (active)	
COc1cccc(C2=CC(c3cc(Br)ccc3F)n3nnnc3N2)c1 (configuration not stated)	1.46 µM (active)	
Cc1cc(N(CCCl)CCCl)ccc1C=Cc1ccncn1	16.4 µM (active)	
CN(C)c1ccc(/C=C/C=C2/C(=O)NC(=O)N(c3ccccc3)C2=O)cc1	23.1 µM (active)	
CN1C(=O)/C(=C\c2ccc(N3CCCCC3)o2)C(=O)NC1=S	17.7 µM (active)	
Cc1ccc(N2C(=O)NC(=O)/C(=C\C=C\c3ccco3)C2=O)cc1C	5.8 µM (active)	
COC(=O)C1=C(C)N(Cc2ccco2)C(=O)/C1=C\c1ccc(N(C)C)cc1	6.51 µM (active)	
Cn1cccc1/C=C1\C(=O)NC(=O)N(Cc2ccccc2Cl)C1=O	13 µM (active)	
O=C1NC(=O)N(c2ccc3c(c2)OCO3)C(=O)/C1=C/c1ccc(N2CCCCC2)o1	20.6 µM (active)	
CC(=O)O[C@@]12CO[C@@H]1C[C@H](OC1OCC(O)C(O)C1O)[C@@]1(C)C(=O)[C@H](O)C3=C(C)[C@@H](OC(=O)[C@H](O)[C@@H](NC(=O)c4ccccc4)c4ccccc4)C[C@@](O)([C@@H](OC(=O)c4ccccc4)C12)C3(C)C (some centres not stated)	4.44 µM (active)	
CN1CCN(c2ccc(/C=C3\C(=O)NC(=S)N(c4cccc(Br)c4)C3=O)o2)CC1	23.1 µM (active)	
Cc1cccc(-n2c(/C=C/c3ccc([N+](=O)[O-])o3)nc3ccccc3c2=O)c1	8.2 µM (active)	
CC/C(=N\NC(=O)c1ccccc1O)c1c(O)n(Cc2ccccc2)c(=O)[nH]c1=O	18.4 µM (active)	
CCS(=O)(=O)N1N=C(c2cccc(NS(C)(=O)=O)c2)CC1c1ccccc1 (configuration not stated)	23.1 µM (active)	
O=C1NC(=S)SC1=Cc1ccc(N(CCCl)CCCl)cc1	17.7 µM (active)	
Cc1cccc(-n2c(/C=C/c3c(C)[nH]c4ccccc34)nc3ccccc3c2=O)c1	18.4 µM (active)	
CN1C(=O)C(=Cc2ccc(N3CCCCC3)o2)C(=O)N(C)C1=S	3.66 µM (active)	

Structure (SMILES)	Potency	activity, negative = inhibitor
CCCCn1c(O)c(/C=C2/C=CC=N2)c(=O)[nH]c1=O	12.5 µM (active)	
CC(=O)OC1C2(CC3N4C(=O)C5(CO)SSC4(CC31O)C(=O)N5C)OC(C)C(C)(C)C2=O (configuration not stated)	3.53 µM (active)	
CN1C(=O)C(=Cc2ccc(N3CCOCC3)o2)C(=O)N(C)C1=O	6.51 µM (active)	
CN1C(=O)C(=Cc2ccc(N3CCOCC3)o2)C(=O)N(C)C1=S	8.2 µM (active)	
Cc1cc(N2CCCC2)ccc1C=C(C#N)C#N	20.6 µM (active)	
O=c1c2ccccc2nc(/C=C/c2ccc([N+](=O)[O-])o2)n1-c1ccc(O)cc1	11.2 µM (active)	
O=C1NC(=O)N(c2ccc3c(c2)OCO3)C(=O)/C1=C\c1ccc(N2CCCCC2)o1	18.4 µM (active)	
COc1ccccc1-n1c(/C=C/c2ccc(O)cc2)nc2ccccc2c1=O		38.4% (inactive)
CCN(CC)c1ccc(C=C2C(=O)N(C)C(=S)N(C)C2=O)o1	0.314 µM (active)	
O=c1[nH]c(=O)n(Cc2ccccc2Cl)c(O)c1/C=C1/C=CC=N1	18.4 µM (active)	
CCN(CC)c1ccc(N=Cc2c(O)n(Cc3ccccc3)c(=O)[nH]c2=O)cc1	20.6 µM (active)	
CN1C(=O)/C(=C/c2ccc(N3CCCCCC3)o2)C(=O)NC1=S	4.44 µM (active)	
CCC(C)N1C(=O)/C(=C\c2ccc(N3CCCCCC3)cc2)C(=O)NC1=S (configuration not stated)		-21.5% (inactive)
O=[N+]([O-])c1ccc(N2CCOCC2)c2c1no[n+]2[O-]	15.8 µM (active)	
Cc1cccc(-n2c(O)c(/C=C/C=Nc3ccccc3)c(=O)[nH]c2=O)c1	4.61 µM (active)	
C=CCn1c(O)c(C(C)=Nc2ccc(N(CC)CC)cc2)c(=O)[nH]c1=O	11.2 µM (active)	
O=C1NC(=O)N(Cc2ccc(F)cc2)C(=O)/C1=C\C=C\c1ccco1	23.1 µM (active)	
Cc1cc(/C=C2\C(=O)NC(=O)N(c3ccc(Br)cc3)C2=O)c(C)n1C		-29.9% [at 36.9 µM] (inactive)
C=C1C(=O)OC2C1CCC(C)C1(O)C=CC(=O)C21C (configuration not stated)	5.59 µM (active)	
CCN(CC)c1ccc(N=Cc2c(O)n(CCC3=CCCCC3)c(=O)[nH]c2=O)cc1	16.4 µM (active)	
Cc1ccccc1-n1c(/C=C/c2ccc(N(C)C)cc2)nc2ccccc2c1=O	4.11 µM (active)	

Structure (SMILES)	Potency	activity, negative = inhibitor
COc1ccc(-c2ccc(OC)c(OC)c2OC)cc1	3.96 µM (active)	
CCN(CC)c1ccc(/C=C2\C(=O)NC(=S)N(C)C2=O)o1	0.559 µM (active)	
NC(=Nc1ccccc1)NN=Cc1c[nH]c2ccccc12	3.14 µM (active)	
Nc1ccc2c3c(cccc13)-c1ccccc1-2	4.61 µM (active)	
O=c1[nH]c(CN2CC=C(c3ccccc3)CC2)nc2scc(-c3ccccc3)c12	18.4 µM (active)	
CCCCn1c(O)c(C(=O)/C=C/c2c[nH]c3ccccc23)c(=O)[nH]c1=O	17.7 µM (active)	
CCN(CC)c1ccc(/C=C2\C(=O)NC(=S)N(c3ccc(OC)cc3OC)C2=O)o1	23.1 µM (active)	
Cc1cccc(CN2CCCC(C(=O)c3cccc(OC(C)C)c3)C2)n1 (configuration not stated)		24.3% (inactive)
CC(=O)Nc1cccc(-c2ccnc3c2CC(C(=O)NCc2ccco2)O3)c1 (configuration not stated)	4.44 µM (active)	
CC(C)c1ccc(N2C(=O)NC(=O)/C(=C\C=C\c3ccco3)C2=O)cc1	17.7 µM (active)	
COc1ccc(-n2cnc3cc(C(=O)N4CCC5(CC4)OCCO5)ccc32)cc1	17.7 µM (active)	
CCCCNC(=O)/C(C#N)=c1\s/c(=C\c2ccccc2OC(F)F)c(=O)n1CCCOC	9.2 µM (active)	
COCCCn1c(=O)/c(=C\c2ccccc2OC(F)F)s/c1=C(/C#N)C(=O)NCCOC	18.4 µM (active)	
COCCCNC(=O)c1c(NC(=O)c2ccco2)n(Cc2ccccc2)c2nc3ccccc3nc12		-8.65% [at 36.9 µM] (inactive)
O=Cc1c(C(=O)O)n(Cc2ccc(Cl)cc2)c2ccccc12	13 µM (active)	
CN1/C(=C\C=C2C(=O)NC(=O)NC2=O)C(C)(C)c2ccccc21	4.11 µM (active)	
COc1cc(C2C(C#N)=C(N)Oc3cc(O)ccc32)cc(OC)c1OC (configuration not stated)	3.53 µM (active)	
CCOc1ccc(CNC(=O)c2cccc(Nc3nc4ccccc4n4nnnc34)c2)cc1OC	16.4 µM (active)	
COc1ccc(-n2c(/C=C/c3ccc(O)c(OC)c3)nc3ccccc3c2=O)cc1	16.4 µM (active)	
CC1=CC(=Cc2sc3ccccc3[n+]2C)C=C(C)O1	10.3 µM (active)	
